The values that follow come from PubChem BioAssay AID463219 (Sanford-Burnham Center for Chemical Genomics, 2010).

The list shows a part of the results. A number with no mark means an inactive call. Activity calls are given as the source filed them.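 Rule for the calls: active = cytotoxicity above 50% in each of four replicates; inactive = the rest.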

The nature of this assay: viability loss in mouse AML12 liver cells – cell-based, single concentration, cytotoxicity control for hepatic lipid droplet formation project, confirmation (AID 463219).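 Note: compound exposure lasted overnight at 37 °C before the ATP read; 0% = DMSO-treated cells and 100% = wells with no cells.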 Particulars: AML12 mouse hepatocyte viability, ATP luminescence; at 50 µM; active compounds read high; cells loaded with 100 µM oleic acid.

`O=C1Nc2ccc(Br)cc2/C1=N/N=C/C1=C(N2CCOCC2)C(=C\c2ccccc2)/CC1`: the cytotoxicity is -0.325%. In the case of `Cc1ccc(N2C(=O)C(NC(=O)c3c(F)cccc3F)(C(F)(F)F)C3=C2CC(C)(C)CC3=O)cc1` (stereo not drawn), the cytotoxicity is 13.2%. Then `CCOc1ccc(CCNC(=O)CCc2nnc3ccc(N4CCCC4)nn23)cc1OCC`, with 2.1%; and `CCCN(CCC)c1ccc(C(O)c2nnc(-c3ccccc3)o2)cc1` (stereo not drawn), with 6.65%; and `COc1ccc(Cl)cc1NC(=O)CN(C)C(=O)CCCc1c[nH]c2ccccc12`, with 22.5%. On to `Cc1cc(NC(=O)CSc2nc(C(C)C)nc3sc4c(c23)CCC(C)C4)no1` (stereo not drawn), for which the cytotoxicity is 10.1%. Regarding `CCCc1ccc(-c2csc(NC(=O)Cc3cccs3)n2)cc1`, the cytotoxicity was 14%. As for `COc1cccc(/C=C(/CC(=O)Nc2ccc(N3CCOCC3)cc2)c2nc3ccccc3s2)c1`, the cytotoxicity is 9.53%.

Take `COc1ccc(/C=C(\NC(=O)c2ccc(OCC(C)C)cc2)C(=O)OCc2ccco2)cc1`: the cytotoxicity was 7.73%.

`Cc1cc(C(=O)NC2CCCc3c2cnn3-c2cccc(C)c2C)c(C)o1` (stereo not drawn): the cytotoxicity is 14.5%. As to `Cn1c(=O)[nH]c(=O)c2c1nc(N1CCN(C(c3ccccc3)c3ccccc3)CC1)n2CCO`, the cytotoxicity is 77.5% (active).

In the case of `COc1ccc(C(C(=O)NC(C)(C)C)N(Cc2ccc(F)cc2)C(=O)CCC(=O)Nc2cc(C)on2)cc1` (stereo not drawn), the cytotoxicity is 10.5%. Consider `CCOc1ccc(CCNC(=O)Nc2ccccc2)cc1OCC`, for which the cytotoxicity is 12.3%.
